Rows were chosen to be rich in hits. Some 6.2% of all compounds tested hit in one or more screens of this group.
HT1080 IDH1KD tx: kills HT-1080 cells with IDH1 knockdown. HT-1080 IDH1 knockdown viability, ATP luminescence, 48 h. Potency, µM (series often up to 46.1 µM), for the others: at the top dose activity, negative = toxicity, hits mostly cytotoxic. 360,000 compounds, 2% hits. AID 686971;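 note: 0% = DMSO wells and -100% = cell-free medium wells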
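% activity derives from luminescence (CellTiter-Glo), normalised to DMSO and no-cell wells. HT-1080-IDH1KD cells, 750/well, had 48 h compound exposure at 37 °C.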
S2 tox: reduces viability in counter-screen for ATXN expression inhibitors | S2 cells (HEK-293 line with an ATXN2-luciferase reporter) viability, CellTiter-Fluor protease fluorescence, 24 h | Potency, µM (series often up to 56.7 µM), usual class: cytotoxic | 400,000 compounds, 0.49% hits; note: nearly all actives have a fitted effect of over 40% in size
KB-V1 MDR tox: kills drug-selected multidrug resistant KB-V1 cells; Potency, µM (doses to about 46.1 µM), usual class: cytotoxic; AID 1347076; KB-V1 MDR cells viability, CellTiter-Glo, 72 h; 400,000 compounds, 3.4% hits; note: % is set by controls: 0 for no effect and ±100 for the full control effect; nearly all actives have a fitted effect of over 60% in size
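KB-V1 cells (P-gp-expressing MDR subline of KB-3-1) in phenol-red-free DMEM with 10% FBS were exposed to library compounds over a concentration series for 72 h at 37 degrees C. Viability read by CellTiter-Glo luminescence; concentration-effect curves fitted after normalization.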
ATXN2 expr inh: reduces ATXN2 reporter expression in HEK-293 cells | HEK-293 ATXN2-luciferase reporter, luminescence, 24 h | Potency, µM (titrated, usually from 57 µM), for inactives: top-dose activity change, negative = inhibition, actives largely listed as inhibitors | 360,000 compounds, 0.72% hits | AID 1745845; note: % is set by controls: 0 for no effect and ±100 for the full control effect; nearly all actives have a fitted effect of over 55% in size
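ATXN2-luciferase reporter cells (luciferase flanked by upstream and downstream ATXN2 gene portions) were treated 24 h at 37 °C with compounds at up to 57 uM. SteadyGlo luminescence gave expression; GF-AFC fluorescence gave viability.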
KB-3-1 tox: KB-3-1 parental cell cytotoxicity; AID 1347075; KB-3-1 viability, CellTiter-Glo ATP luminescence, 72 h; Potency, µM (titrated, usually from 46.1 µM), most hits filed as cytotoxic; 400,000 compounds, 1.4% hits; note: % is set by controls: 0 for no effect and ±100 for the full control effect; nearly all actives have a fitted effect of over 60% in size
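Parental KB-3-1 viability, qHTS format: 72 h compound exposure, 37 °C; CellTiter-Glo; media-only wells and DMSO plates as controls; concentration-effect fits on corrected data.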
HT1080NT lethal: kills 2HG-producing HT-1080-NT fibrosarcoma cells | 360,000 compounds, 1.6% hits | AID 686970 | HT-1080-NT fibrosarcoma viability, CellTiter-Glo ATP luminescence, 48 h | Potency, µM (titrated, usually from 46.1 µM), for inactives: at the highest dose activity, negative = less viability, hits mostly cytotoxic;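 note: NT is the 2HG producing partner of a matched IDH1 knockdown line; 0% = DMSO-treated cells and -100% = media-only wells without cells; nearly all actives have a fitted effect of over 55% in size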
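Read-out is CellTiter-Glo luminescence after 10 minutes at room temperature, following 48 hours' compound treatment of HT-1080-NT cells (750 cells/well, RPMI, 5% FBS, 37 degrees C).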
Numbers without * were called inactive; i = inactive; ? = inconclusive; nt = no result given; [ ] = another dose, or the depositor's remark. Calls come from the whole dose curve; as a rule, active = well fitted curve in the direction sought with a large enough effect; inconclusive = small, poorly fitted or top-dose-only effect, or another doubt; inactive = no such curve, though single readings can be large; an effect the other way counts as inactive or inconclusive. Potency is the fitted concentration of half-maximal effect.

SMILES | HT1080 IDH1KD tx | S2 tox | KB-V1 MDR tox | ATXN2 expr inh | KB-3-1 tox | HT1080NT lethal
Cc1ccc(C(=O)NC(=S)Nc2ccc(NC(=O)c3cccc(Cl)c3)cc2)cc1 | 26µM* | ? | i | -31% | i | ?
Nc1[nH]c(=S)[nH]c(=O)c1N | nt | nt | i | nt | i | nt
Cn1c(Cc2ccc3c(c2)OCO3)nnc1SCC(=O)N1CCc2ccccc2C1 | -14% | i | 16µM* | -3% | i | 0%
Cc1nnc(N2CCN(c3cccc(Cl)c3)CC2)c2c1nnn2Cc1ccc(F)cc1 | nt | i | i | 5% | i | nt
COc1ccccc1NC(=S)N(Cc1ccco1)Cc1cc2cc(C)c(C)cc2[nH]c1=O | 7.3µM* | ? | 2.6µM* | -5% | ? | ?
CCOc1ccc(S(=O)(=O)NCc2ccncc2)cc1NC(=O)c1ccccc1F | 23µM* | i | ? | -1% | ? | ?
COc1ccc(/C=N\NC(=O)c2sccc2C)cc1Cn1nc(C)cc1C | -6% | i | 6.5µM* | 54% | ? | 0%
CC(C)Nc1ccccc1 | 9% | i | i | -2% | i | 17%
COc1ccc(CCn2c(N)c(C(=O)NCc3ccco3)c3nc4ccccc4nc32)cc1 | ? | i | 6.5µM* | -19% | 7.3µM* | ?
COc1cccc(NC(=S)N2CCN(C/C=C/c3ccccc3)CC2)c1 | ? | i | ? | -16% | i | 13µM*
CCN(CC(=O)Nc1ccccc1C(F)(F)F)C(=O)c1cc2c(s1)CCCCC2 | -17% | i | i | 2% | i | -16%
CCN(CC)CCNc1nc(-n2nc(C)cc2C)nc2sc3c(c12)CC(C)(C)OC3 | ? | i | ? | -2% | ? | ?
COc1cc2ncnc(NCc3ccco3)c2cc1OC | 0% | i | i | -20% | i | 4%
Cc1cc(N/N=C/c2ccc(O)cc2)c2cccc(C)c2n1 | ? | ? | i | nt | i | ?
CC(=O)c1ccc(C(=O)N(Cc2cccnc2)c2nc3c(Cl)cccc3s2)cc1 | nt | nt | i | nt | i | nt
O=C(Nc1ccc(S(=O)(=O)N2CCCC2)cc1)c1ccc(OCC2CCCO2)cc1 (centres undefined) | ? | i | ? | -19% | 21µM* | ?
Cc1cc(C)cc(C(=O)N(c2ccccn2)C(C)c2ccco2)c1 (centres undefined) | 1% | i | 13µM* | -9% | i | 6%
Cc1ccc(/C=N/n2c(-c3ccccc3)csc2=S)cc1 | nt | i | nt | -1% | nt | nt
O=C(Nc1ccc2c(c1)OCCO2)C1CCN(S(=O)(=O)c2ccc(Br)s2)CC1 | -2% | i | 10µM* | 10% | ? | -23%
COc1ccccc1OCC(=O)Nc1cc(S(=O)(=O)N2CCCCC2)ccc1N1CCCCC1 | 4% | i | i | -1% | i | 7%
CCOC(=O)c1ccccc1NC(=O)Cn1c(=O)n(Cc2nc(-c3ccccc3)no2)c(=O)c2ccccc21 | nt | i | i | 4% | i | nt
NC(N)=N/N=C/c1ccc(OCc2ccccc2)cc1 | ? | ? | i | ? | ? | 18µM*
CCN(CC)S(=O)(=O)c1cc(C(=O)Nc2cccnc2)ccc1Cl | -9% | i | i | -7% | i | -4%[9.24 µM]
O=C(NCCc1ccccc1)C(=O)NCC(c1cccs1)S(=O)(=O)c1cccs1 (centres undefined) | nt | i | i | -7% | i | nt
COc1cc2nc(CN(C)Cc3ccc(SC)cc3)[nH]c(=O)c2cc1OC | -15% | i | ? | ? | i | -8%
SMILES | HT1080 IDH1KD tx | S2 tox | KB-V1 MDR tox | ATXN2 expr inh | KB-3-1 tox | HT1080NT lethal
COc1ccc(N2CCN(CCCNC(=O)c3ccc4nc(Cc5ccccc5)oc4c3)CC2)cc1 | nt | 10µM* | i | 16µM* | ? | nt
Cc1ccc(-c2nc3c4ccccc4[nH]c(=O)n3n2)cc1 | nt | i | i | 57% | i | nt
COc1ccc(-c2nnc3ccc(SC)nn23)cc1 | ? | ? | 15µM* | -12% | i | -3%
O=C(COc1cccc2ccccc12)N1c2ccccc2CCc2ccccc21 | ? | i | 16µM* | -27% | ? | -26%
CCOc1ccc(NS(=O)(=O)c2ccc3[nH]cc(C(=O)N4CCCCCC4)c(=O)c3c2)cc1 | nt | i | i | 25% | i | nt
COc1cccc(OCC(O)CN2CCN(CCN3C(=O)c4cccc5cccc(c45)C3=O)CC2)c1 (centres undefined) | ? | i | ? | -25% | i | -28%
CC(=O)Nc1ccc(NC(=O)C2CCCN(c3ncccn3)C2)cc1 (centres undefined) | 2% | i | i | 8% | i | 9%
NC1=NC(=O)C(Cc2cc(Cl)ccc2Cl)S1 (centres undefined) | -10% | i | i | 23% | i | -7%
COc1ccc(OC)c(COC(=O)c2cc([N+](=O)[O-])ccc2N2CCOCC2)c1 | ? | i | ? | -31% | 5.2µM* | ?
CC(C)CCN1C(=O)CCC1(C)C(=O)NC1CCCCCC1 (centres undefined) | -23% | i | 18µM* | -7% | i | 17%
CN(C)c1ccc(/C=C/c2ccnc3ccc(F)cc23)cc1 | nt | nt | i | nt | i | nt
O=S(=O)(NCC(c1ccco1)N1CCN(c2ccc(F)cc2)CC1)c1ccc(F)cc1 (centres undefined) | -4% | i | 15µM* | -11% | i | -2%
Cc1ccc(NC(=O)Cn2c(=O)n(CCc3ccccc3)c(=O)c3sc4ccccc4c32)cc1C | nt | i | ? | 6% | i | nt
COc1ccc(CNCC(O)(c2ccccc2)c2ccc(F)cc2)cc1 (centres undefined) | ? | i | i | -23% | i | -27%
CCN(CC)c1nc2c(S(=O)(=O)c3ccc(C)cc3)nnn2c2ccsc12 | nt | nt | i | nt | i | nt
CCOC(=O)[C@]12Cc3c(cc(OC)c(OC)c3OC)[C@H]1N(Cc1ccccc1)C(=O)c1cc(OC)ccc12 | ? | 11µM* | ? | 20µM* | 4.6µM* | 18µM*
O=C(NCCOCCO)C(=O)Nc1c2c(nn1-c1ccc(F)cc1)CSC2 | nt | i | i | 4% | i | nt
COc1ccccc1NC(=O)C(CC(C)C)NC(=O)C1CCCCC1 (centres undefined) | -2% | i | 4.1µM* | -3% | i | 3%
COc1ccc(OC(=O)c2cccc(S(=O)(=O)N3CC(C)OC(C)C3)c2)cc1 (centres undefined) | 10% | ? | i | -1% | i | 2%
O=c1c(Cl)c(N2CCCCC2)cnn1-c1nc2ccccc2[nH]1 | ? | i | ? | ? | ? | ?
CC(=O)Nc1ccc(-c2ccnc3c2CC(C(=O)Nc2cccc(N(C)C)c2)O3)cc1 (centres undefined) | 12µM* | ? | i | -9% | i | ?
CCC(C)Nc1nc(N)c([N+](=O)[O-])c(Nc2ccccc2OC)n1 (centres undefined) | 21µM* | ? | ? | -17% | i | ?
Cc1ccccc1C(=O)Nc1ccc2nc3n(c(=O)c2c1)CCC3 | 13% | i | ? | 4% | 6.5µM* | 12%

Bioassay records deposited in PubChem by National Center for Advancing Translational Sciences (NCATS).
